For orientation: remaining activity means the signal under treatment as a percentage of the control signal.

Assay [1] has as its system Aerobactin synthetase IucA (Klebsiella pneumoniae). Nature of the assay: IucA aerobactin synthetase inhibitors, biochemical, Tocris library, absorbance (AID 1345561; call rule not given here;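 further: 100% = enzyme without compound and 0% = no enzyme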). Particulars: purified IucA enzyme assay, absorbance (OD) read-out; stronger effect = lower value;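 tested at 8 µM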.
Assay [2] can be described thus: sensitizers of A549 cells to miR-34 induction, primary screen, imaging, A549 dox-inducible miR-34, nuclei and caspase counts (AID 1347080). To be noted: A549 miR-34 inducible, Hoechst nuclei count, 48 h.
The nature of assay [3]: viability rescue of complex I mutant cybrids, primary screen, cell-based, galactose medium, ATP luminescence (AID 1645843;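 active means z-score of at least 1.8 in each of two replicates, scored against plate mean and spread of sample wells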;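 further: positive z means more ATP and so rescue of galactose-driven cybrid death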). Particulars: complex I mutant cybrid cells, 72 h, stronger effect = higher value.
[4] abbreviates: stronger effect = lower value, cell number ratio, induced over uninduced.
Setting [5] is: measured here: relative caspase fold change +Dox/-Dox.
[6] abbreviates: measured here: total cells with miR-34 induction, stronger effect = lower value.
[7] abbreviates: measured here: total cells without miR-34 induction.

Where “and” joins values, the source holds several entries; their conditions need not be identical. Equal entries are not always repeated. Calls of active or inactive are those of the source.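 How the source made its calls, unless noted: active means compounds whose cell count with miR-34 switched on is under 0.7 times the count with it off; inactive means the rest.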

In the case of `N[C@@H](Cc1cc(-c2ccc(Cl)cc2Cl)cc(CP(=O)(O)O)c1O)C(=O)O`, in assay [1], the remaining activity is 115% (inactive). Also, the fold change in assay [2] (setting [4]) is 0.913 (inactive); in assay [2] (setting [5]), 0.553. Moreover, the values for the cell count in assay [2] (setting [6]) and in assay [2] (setting [7]) were 8540 and 9350, respectively. For the same molecule, the z-score in assay [3] was 0.635 (inactive).

With `Cn1cc(/C=C2/C(=O)Nc3cccnc32)c2ccccc21`, the remaining activity in assay [1] is 89.8% (inactive). Besides, the fold change in assay [2] (setting [4]) is 0.833 (inactive); in assay [2] (setting [5]) it was 1.45. Besides, the cell count turned out to be 2650 in assay [2] (setting [6]) and 3180 in assay [2] (setting [7]). The z-score in assay [3] was -0.435 (inactive).

In the case of `COc1ccc([C@H]2CNC(=O)C2)cc1OC1CCCC1`, the remaining activity in assay [1] was 113% (inactive). The fold change is 0.966 (inactive) in assay [2] (setting [4]) and 0.702 in assay [2] (setting [5]). In addition, the figures for the cell count in assay [2] (setting [6]) and in assay [2] (setting [7]) were 9600 and 9950, respectively. For the same molecule, in assay [3], the z-score is -0.255 (inactive).

As for `c1ccc(C(O[C@@H]2CCCN(CCc3ccc4c(c3)OCO4)C2)c2ccccc2)cc1`, the remaining activity in assay [1] is 119% (inactive). For the same molecule, the fold change is 0.989 (inactive) in assay [2] (setting [4]) and 1.1 in assay [2] (setting [5]). The cell count in assay [2] (setting [6]) worked out at 8350; in assay [2] (setting [7]) it was 8440. The z-score in assay [3] is -0.585 (inactive).

Turning to `N[C@@H](CSS(=O)(=O)O)C(=O)O`, the remaining activity in assay [1] is 94.5% (inactive). In addition, the fold change is 0.893 (inactive) in assay [2] (setting [4]) and 0.93 in assay [2] (setting [5]). Also, the cell count in assay [2] (setting [6]) amounted to 8240; in assay [2] (setting [7]) it was 9220. Further, the z-score in assay [3] is -0.57 (inactive).

With `O=c1[nH]ccc2c(S(=O)(=O)N3CCCNCC3)cccc12`, the remaining activity in assay [1] was 105% (inactive). For the same molecule, the fold change in assay [2] (setting [4]) is 0.922 (inactive); in assay [2] (setting [5]), 0.813. Moreover, the cell count amounted to 9480 in assay [2] (setting [6]) and 10300 in assay [2] (setting [7]). For the same molecule, in assay [3], the z-score is -0.145 (inactive).

For `O=C(Nc1ccc(C(F)(F)F)cn1)N1CCN(c2ncccc2C(F)(F)F)CC1`, the remaining activity in assay [1] was 86.8% (inactive). Besides, the fold change in assay [2] (setting [4]) was 0.952 (inactive); in assay [2] (setting [5]), 1.39. For the same molecule, the cell count worked out at 6230 in assay [2] (setting [6]) and 6540 in assay [2] (setting [7]). In assay [3], the z-score was -0.475 (inactive).

With `CC(C)(C)n1nc(-c2cccc3ccccc23)c2c(N)ncnc21`, the remaining activity in assay [1] is 117% (inactive). For the same molecule, the fold change in assay [2] (setting [4]) is 0.947 (inactive); in assay [2] (setting [5]) it was 1.81. Besides, the cell count in assay [2] (setting [6]) was found to be 3180; in assay [2] (setting [7]) it was 3350. Moreover, the z-score in assay [3] is -0.105 (inactive).

As for `Nc1nc(Nc2ccccc2)nc2c1ncn2[C@@H]1O[C@H](CO)[C@@H](O)[C@H]1O`, in assay [1], the remaining activity is 107% (inactive). The fold change is 0.978 (inactive) in assay [2] (setting [4]) and 0.752 in assay [2] (setting [5]). In addition, the cell count is 9880 in assay [2] (setting [6]) and 10100 in assay [2] (setting [7]). The z-score in assay [3] was -0.09 (inactive).

For `CCS(=O)(=O)N(C)[C@H]1c2cc(C#N)ccc2OC(C)(C)[C@@H]1O`, in assay [1], the remaining activity was 111% (inactive). The fold change in assay [2] (setting [4]) was 0.889 (inactive); in assay [2] (setting [5]), 1.89. The cell count was determined as 8640 in assay [2] (setting [6]) and 9720 in assay [2] (setting [7]). Moreover, in assay [3], the z-score was 0.545 (inactive).

For the molecule `CSc1cc2c(cc1C(F)(F)F)N(C(=O)Nc1cccnc1)CC2`, the remaining activity in assay [1] was 112% (inactive). The fold change in assay [2] (setting [4]) is 0.921 (inactive); in assay [2] (setting [5]), 0.728. The values for the cell count in assay [2] (setting [6]) and in assay [2] (setting [7]) were 9460 and 10300, respectively. For the same molecule, the z-score in assay [3] was 0.05 (inactive).

`O=C(c1ccc2c(c1)OCO2)N1CCCCC1`: the remaining activity in assay [1] was 118% (inactive). For the same molecule, the fold change in assay [2] (setting [4]) is 0.987 (inactive); in assay [2] (setting [5]), 0.905. In addition, the cell count in assay [2] (setting [6]) was determined as 9020; in assay [2] (setting [7]), 9140. Further, the z-score in assay [3] is -0.205 (inactive).

As to `COc1ccc(NC(=O)c2cc(OCCCN(C)C)nn2Cc2ccccc2)cc1`, the remaining activity in assay [1] was 99.8% (inactive). The results for the fold change in assay [2] (setting [4]) and in assay [2] (setting [5]) were 0.937 (inactive) and 1.3, respectively. The cell count in assay [2] (setting [6]) was determined as 8250; in assay [2] (setting [7]) it was 8810. The z-score in assay [3] is -0.3 (inactive).

For `CCCCCCCC/C=C\CCCCCCCC(=O)N[C@@H](CO)Cc1ccc(O)cc1`, in assay [1], the remaining activity was 129% (inactive). The fold change is 0.903 (inactive) and 0.933 (inactive) in assay [2] (setting [4]); 1.11 and 0.626 in assay [2] (setting [5]). For the same molecule, the cell count in assay [2] (setting [6]) is 5590 and 5540; in assay [2] (setting [7]) it was 6200 and 5940. Besides, the z-score in assay [3] was -0.83 (inactive).

For `CC(C)Oc1ccc2c(=O)c3cc(C(=O)O)ccc3oc2c1`, the remaining activity in assay [1] is 93.9% (inactive). The fold change in assay [2] (setting [4]) was 1.01 (inactive); in assay [2] (setting [5]), 1.37 and 0.638. In addition, the cell count is 5920 and 8510 in assay [2] (setting [6]); 5860 and 8390 in assay [2] (setting [7]). For the same molecule, the z-score in assay [3] is 0.015 (inactive).

`NC(Cn1ccc(=O)n(Cc2ccccc2C(=O)O)c1=O)C(=O)O` (centres undefined): the remaining activity in assay [1] was 98.2% (inactive). Besides, the fold change in assay [2] (setting [4]) is 0.925 (inactive); in assay [2] (setting [5]), 1.4. Further, the figures for the cell count in assay [2] (setting [6]) and in assay [2] (setting [7]) were 8950 and 9680, respectively. For the same molecule, the z-score in assay [3] was 0.13 (inactive).

Take `CC[N+](C)(CC)CC(=O)Nc1c(C)cccc1C`: the remaining activity in assay [1] is 109% (inactive). Moreover, the fold change in assay [2] (setting [4]) is 0.963 (inactive); in assay [2] (setting [5]), 0.801. Moreover, the cell count stood at 8930 in assay [2] (setting [6]) and 9270 in assay [2] (setting [7]). Also, in assay [3], the z-score was 0.265 (inactive).

As to `Cc1nc2c(O)cccc2c(=O)[nH]1`, the remaining activity in assay [1] is 117% (inactive). The values for the fold change in assay [2] (setting [4]) and in assay [2] (setting [5]) were 0.957 (inactive) and 0.648, respectively. Also, the cell count in assay [2] (setting [6]) was found to be 9130; in assay [2] (setting [7]) it was 9530. The z-score in assay [3] is -0.215 (inactive).

As for `CC1(C)C[C@@H]1C(=O)N/C(=C\CCCCSC[C@@H](N)C(=O)O)C(=O)O`, in assay [1], the remaining activity is 102% (inactive). Also, the values for the fold change in assay [2] (setting [4]) and in assay [2] (setting [5]) were 0.976 (inactive) and 1.46, respectively. For the same molecule, the cell count in assay [2] (setting [6]) came to 9200; in assay [2] (setting [7]), 9420. Further, the z-score in assay [3] was -0.005 (inactive).

`CCc1cc2c(c(CC)n1)CCC(=O)N2Cc1ccc(-c2ccccc2-c2nn[nH]n2)cc1`: the remaining activity in assay [1] was 89.1% (inactive). The fold change was 0.902 (inactive) in assay [2] (setting [4]) and 0.831 in assay [2] (setting [5]). Besides, the values for the cell count in assay [2] (setting [6]) and in assay [2] (setting [7]) were 8410 and 9320, respectively. In addition, in assay [3], the z-score is 1.93 (inactive).

As for `Cc1ccc(S(=O)(=O)NCc2ccccc2)cc1`, in assay [1], the remaining activity was 121% (inactive). Also, the values for the fold change in assay [2] (setting [4]) and in assay [2] (setting [5]) were 0.861 (inactive) and 0.767, respectively. Further, the cell count is 8330 in assay [2] (setting [6]) and 9670 in assay [2] (setting [7]). The z-score in assay [3] was -0.21 (inactive).

With `CN1c2cc3c(cc2N=C(c2ccc(C(=O)O)cc2)c2ccccc21)C(C)(C)CCC3(C)C`, the remaining activity in assay [1] is 106% (inactive). Also, the figures for the fold change in assay [2] (setting [4]) and in assay [2] (setting [5]) were 0.924 (inactive) and 2, respectively. For the same molecule, the cell count in assay [2] (setting [6]) stood at 7660; in assay [2] (setting [7]) it was 8280. In addition, the z-score in assay [3] is -0.495 (inactive).

As for `COc1ccc2[nH]c(-c3ccccc3)c(CCNC(C)=O)c2c1`, in assay [1], the remaining activity is 99.3% (inactive). The results for the fold change in assay [2] (setting [4]) and in assay [2] (setting [5]) were 0.991 (inactive) and 0.88, respectively. For the same molecule, the values for the cell count in assay [2] (setting [6]) and in assay [2] (setting [7]) were 7770 and 7840, respectively. Besides, the z-score in assay [3] was -0.185 (inactive).

`COC(=O)/C=C/c1cccc(N(Cc2ccc(-c3ccc(N(C)C)cc3)cc2)C(=O)C2CCCCC2)c1`: the remaining activity in assay [1] is 97.3% (inactive). Also, the fold change in assay [2] (setting [4]) is 0.926 (inactive); in assay [2] (setting [5]), 1.8. The cell count in assay [2] (setting [6]) came to 7630; in assay [2] (setting [7]), 8240. The z-score in assay [3] was 0.225 (inactive).
